# Compounds with a hit are over-represented: about 21% of the library has one in this group of screens.
# Shiga inhibitor: A qHTS for Small Molecule Inhibitors of Shiga Toxin; Vero cells, Shiga toxin protein synthesis inhibition reporter; inhibition, % at 38.7 µM; 290,000 compounds, 9.2% hits; AID 2315, 2010; in the data active = inhibition mostly above about 28%, no sharp cut-off; inactive = mostly below about 43%; also: 0% is about no effect
# Pf growth 96h: Primary qHTS for delayed death inhibitors of the malarial parasite plastid, 96 hour incubation; AID 504834, 2011; 320,000 compounds, 6.9% hits; P. falciparum luciferase reporter growth, 96 h; Potency, µM (titrated, usually from 28.7 µM), without a hit: top-dose activity change, negative = inhibition, actives largely listed as inhibitors; also: potency is read from the fitted curve at half-maximal effect; % is scaled to controls: 0 for no effect and ±100 for the full control effect
#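 P. falciparum expressing integrated firefly luciferase, in erythrocytes at 2% hematocrit, 0.05% parasitemia, incubated with compounds 96 h at 37 C, 5% CO2. Growth inhibition read as loss of luminescence; two-generation exposure targets delayed-death apicoplast inhibitors.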
# NS1 function inh: qHTS Assay for Inhibitors of Influenza NS1 Protein Function; Potency, µM (top dose mostly 46.1 µM), inactives show at the top dose activity, positive = more growth; AID 2326, 2010; 270,000 compounds, 0.4% hits; calls by dose curve; also: potency is read from the fitted curve at half-maximal effect; actives are rising curves; nearly all actives have a fitted effect of over 50% in size
#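 Compounds were scored for reversing the slow growth caused by influenza A NS1 in S. cerevisiae, measured by optical density at 600 nm. Assay medium contained 2% galactose at pH 6.0; NS1-free yeast of the same strain were the positive control.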
# Pf growth 48h: Primary qHTS for delayed death inhibitors of the malarial parasite plastid, 48 hour incubation; P. falciparum luciferase growth in erythrocytes, 48 h; Potency, µM (series often up to 28.7 µM), without a hit: at the top dose activity change, negative = inhibition, hits mostly inhibitors; 310,000 compounds, 5.9% hits; AID 504832, 2011; also: potency is read from the fitted curve at half-maximal effect; % is scaled to controls: 0 for no effect and ±100 for the full control effect
#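 Growth was read as firefly luciferase luminescence after a 48 h, 37 C, 5% CO2 exposure of compounds to reporter-bearing P. falciparum cultures (0.1% parasitemia, 2% hematocrit final) in Albumax-supplemented RPMI 1640.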
# Cycloheximide cs: Cycloheximide Counterscreen for Small Molecule Inhibitors of Shiga Toxin; cell reporter, cycloheximide protein synthesis inhibition counterscreen; max response, %; 300,000 compounds, 12% hits; AID 2314, 2010; in the data active = max response mostly above about 13%, no sharp cut-off; inactive = mostly below about 14%; also: read at 38.3 µM for the half of the compounds with a filed dose; 0% is about no effect
# * marks the source's active call; other numbers are inactive results; ? = inconclusive; nt = no result given; + = active, no number; [ ] = another dose, or the depositor's remark. Unless noted, calls follow the shape of the dose curve; as a rule, active = well fitted inhibition curve with a large enough effect; inconclusive = small, poorly fitted or top-dose-only effect, or another doubt; inactive = no such curve, though single readings can be large or run the other way.
SMILES,Shiga inhibitor,Pf growth 96h,NS1 function inh,Pf growth 48h,Cycloheximide cs
Cc1cc(C)c(OCCCCN(C)C)c(Br)c1,-7.3,5.9%,-1.3%,-13.6%,-1.2
COc1ccc(NC(=O)CSc2nc3scc(C)c3c(=O)[nH]2)cc1,-12.7,?,10.1%,2.3%,-0.9
O=S(=O)(NC1CC1)c1ccc(S(=O)(=O)N2CCCC3(CCCCC3)C2)cc1,-2.9,?,-2.9%,-2.7%,-1.6
N#CCOc1ccccc1/C=C/c1nc2ccccc2c(=O)[nH]1,83.2*,34.6%,16.0%,0.0%,29.6*
Cc1ccc(C(=O)O/N=C(\N)c2cccnc2)cc1[N+](=O)[O-],18.4*,-15.2%,-8.1%,-9.1%,77.7*
O=S(=O)(Cc1ccc(Cl)cc1)Nc1ccc2c(c1)OCO2,-8.8,nt,-15.0%,7.3%,1.0
COc1ccc(C(=O)CC(=O)C(=O)Nc2ccc(C)c(C)c2)cc1,94.4*,11.7%,-3.4%,nt,17.5*
O=C(CCCOc1ccccc1)N1CCCc2ccccc21,132.3*,15.4%,-22.0%,-0.4%,49.1*
COc1cc2c(C(=O)N3CCN(C)CC3)c(C)n(-c3ccccc3)c2cc1Br,-5.0,1.47µM*,-1.1%,4.65µM*,11.3
Cn1c(=O)c2cn3c(c2n(C)c1=O)C(c1ccccc1)CC(c1ccccc1)=N3 (stereo unspecified),105.4*,11.1%,-16.9%,?,38.0*
Cc1cccc(C(=O)NNC(=O)c2ccc(Br)cc2)c1,19.1,8.6%,-4.5%,26.8%,2.2
CCn1c(C)c(C)c2cc(C(=O)Nc3cccc(Cl)c3)ccc21,37.0,14.7µM*,16.8%,?,20.7*
COc1ccc(OCCC(=O)NCCN2CCOCC2)cc1,12.7,42.2%,nt,5.7%,-3.2
NC(=O)C1CCN(c2nc(-c3ccccc3)nc3ccccc23)CC1,-10.4,?,-1.9%,?,-0.7
CCc1ccc(Nc2n[n+](C)c(-c3ccc(C(=O)O)cc3)s2)cc1,4.9,-7.7%,-0.3%,-0.4%,-1.5
COc1ccc(NC(=O)CSc2nc3ccccc3nc2N2CCOCC2)cc1,3.1,-11.4%,-10.3%,-22.7%,-2.2
CC(=O)N/C(=C/c1ccc2c(c1)OCO2)C(=O)NCCO,-1.7,44.5%,27.3%,22.9%,-3.3
Cc1nc(C)c(C(=O)C2=C(O)C(=O)N(CCCN(C)C)C2c2ccco2)s1 (stereo unspecified),43.6,-19.9%[5.75 µM],-1.4%,nt,1.5
CCCCCCOc1ccc(CN2CCN(CC)CC2)cc1,140.0*,249.5%,-4.7%,nt,54.6*
Fc1cccc(/C=N/N=C/c2cccc(F)c2)c1,111.6*,9.1%,-3.8%,?,31.4*
O=C(NC12CC3CC(CC(C3)C1)C2)c1ccco1,-15.8,0.0%,-2.4%,?,0.5
O=C(CSc1ccc(-c2ccco2)nn1)c1ccc(F)cc1,+,-8.7%,1.4%,15.1%,29.1*
O=[N+]([O-])c1ccc(/C=N/NC(=S)Nc2ccccc2)o1,48.3*,-13.8%,-9.0%,5.4%,23.4*
COCCCC1CCN(C(=O)C2CCC(=O)N(CC3CCCCC3)C2)CC1 (stereo unspecified),2.5,1.47µM*,-6.0%,2.0%,-3.0
O=C(CNC(=O)N1CC(=O)Nc2ccccc21)Nc1nccs1,-9.3,12.0%,-10.6%,20.4%,-2.2
SMILES,Shiga inhibitor,Pf growth 96h,NS1 function inh,Pf growth 48h,Cycloheximide cs
Cc1ccccc1CC1(CO)CCCN(C(=O)c2ccccc2Cl)C1 (stereo unspecified),44.3,9.28µM*,-4.3%,-2.7%,-2.3
Cc1cc(C)c(S(=O)(=O)N2CC=C(c3ccccc3)CC2)c(C)c1,nt,-2.1%,nt,?,nt
Cc1ccc2[nH]c(-c3ccccc3)c(CN(C)C)c(=O)c2c1,45.9,?,5.2%,?,40.7*
C/C(=N\OCC(=O)NC(C)C)c1cccs1,-4.3,36.9%,nt,11.3%,11.8
CC(C)n1c(=N)c(C(=O)NCCc2ccccc2)cc2c(=O)n3ccccc3nc21,-3.4,7.4%,-7.8%,?,0.9
O=C(NOCc1ccccc1)c1ccc([N+](=O)[O-])cc1,nt,320.4%,nt,210.4%,nt
Cc1sc(NC(=O)C2CCCCC2C(=O)O)c(C(N)=O)c1-c1ccccc1 (stereo unspecified),40.5*,194.9%,25.7%,45.1%,38.0*
N#Cc1ccc(-c2cccnc2)nc1SCc1ccc(Cl)cc1Cl,-12.9,?,-4.4%,?,-3.6
CC1CN(CC(=O)c2ccccc2Cl)CC(C)O1 (stereo unspecified),7.3,53.9%,-35.6%,28.4%,5.1
CC(=O)N1CCN(C(=O)C(Cc2ccccc2)NC(=O)c2ccccc2)CC1 (stereo unspecified),nt,-27.3%,nt,-23.1%,nt
O=C(Nc1ccc2oc(=O)ccc2c1)c1ccc(-c2cccc(Cl)c2)o1,-3.8,?,-1.9%,10.4µM*,-2.5
O=C(Cn1cccc1C(=O)c1ccccc1)NCCCN1CCc2ccccc2C1,-7.0,17.8%,nt,4.2%,-2.8
O=C(NCC1CCCO1)c1ccccc1 (stereo unspecified),26.6,?,9.9%,27.8%,3.0
